# In the supplement of paper PMC6555819:
# Key:
# Test in all cases: PBM binding z-score (relative to random genomic background probes); higher = stronger binding; sequences stand for … in GC…GCGATTGACAGCGTAGAATGAAGG
# [1] = tested on: FXR:RXRa (NR concentration 270 nM, RXRa partner concentration 90 nM)
# Procedure, shortened: (§1)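 Binding z-scores were set against random background probes. The data came from custom Agilent 4×180K protein-binding microarrays carrying double-stranded probes with 34-nt variable regions, incubated 1 h with ligand-free nuclear receptor dimers. Partner-specific antibodies detected binding, and scanned fluorescence was regression-normalized.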
# [2] = tested on: LXRa:RXRa (NR concentration 270 nM, RXRa partner concentration 90 nM)
# Procedure, shortened: as §1
# [3] = tested on: LXRa homodimer (NR concentration 270 nM)
# Procedure, shortened: as §1
# [4] = tested on: LXRb:RXRa (NR concentration 270 nM, RXRa partner concentration 90 nM)
# Procedure, shortened: as §1
# [5] = tested on: LXRb homodimer (NR concentration 270 nM)
# Procedure, shortened: as §1
# [6] = tested on: PPARa:RXRa (NR concentration 270 nM, RXRa partner concentration 90 nM)
# Procedure, shortened: as §1
# [7] = tested on: PPARg:RXRa (NR concentration 180 nM, RXRa partner concentration 90 nM)
# Procedure, shortened: as §1
# [8] = tested on: PPARg:RXRa 270nM:90nM, anti-RXR (NR concentration 270 nM, RXRa partner concentration 90 nM)
# Procedure, shortened: as §1
# [9] = tested on: PPARg:RXRa 30nM:10nM, anti-RXR (NR concentration 30 nM, RXRa partner concentration 10 nM)
# Procedure, shortened: as §1
# [10] = tested on: PPARg:RXRa 90nM:30nM, anti-RXR (NR concentration 90 nM, RXRa partner concentration 30 nM)
# Procedure, shortened: as §1
Sequence,PBM binding z-score [1],PBM binding z-score [2],PBM binding z-score [3],PBM binding z-score [4],PBM binding z-score [5],PBM binding z-score [6],PBM binding z-score [7],PBM binding z-score [8],PBM binding z-score [9],PBM binding z-score [10]
CGTCCAAGGACAGAGAGGTCAGTGAATGCCGAGT,1.59,1.6,1.09,1.72,-0.627,2.13,0.584,0.665,-0.328,-0.223
AGAATGAGGTTATTAAGTTCAGGGAATTGCGGTC,2.41,3.29,2.12,1.95,0.228,3.11,1.55,2.1,0.695,1.08
CCGACTGGAGCATAAGGTTACCATAAGCCAGCCC,0.0844,1.93,0.131,0.754,-0.551,0.887,0.85,1.49,-0.133,0.657
TCTAGTTGGTCAAAGGTTACACACTCGAAATGCG,2.63,3.13,1.38,3.04,0.929,5.08,9.84,8.86,8.99,9.47
CCTACTGGGCAAAGGTCATTGATCAGTCAAAGCA,4.96,5.6,3.49,4.8,0.805,5.63,8.03,7.54,5.9,7.6
CGAACTAGGTCACGAAAGGTCAAAGTCGAATGAC,7.73,8.18,7.39,7.24,2.38,6.49,10.5,8.46,6.75,8.51
GCAGACAGGTGAAACGCCGGTAACTCAGGGTGGC,-0.365,-0.144,-0.611,-0.313,-0.77,0.601,0.303,-0.0478,-0.502,-0.552
TCTTGAAGATCAAAGGTTAAGAAAGCCGAAGCCT,1.84,2.29,0.0814,2.16,-0.506,4.1,4.39,5.89,5.18,6.85
GCAGACAGGTGAAACGCAGGTTACTCAGGGTGGC,-0.0153,0.86,-0.533,0.216,-0.875,1.06,0.535,0.0459,-0.6,-0.266
CTACCAAGGTTAACAAGGTCGTTGATTACTATTC,2.61,3.3,1.09,2.89,0.472,3.28,1.03,1.76,0.841,1.46
ATCTCAAGGTAAAGTTCAGTGAAAGATCGATAGA,1.67,2.17,1.5,1.42,0.854,2.22,1.97,3.4,1.67,2.73
TCTGATAGGTCAACGATGGTCAGCTAATCTGCTA,5.29,4.83,0.975,3.31,0.737,4.76,3.47,4.48,3.79,4.21
CAAACTAGGTCACAGAGGTCAAGGTCCGTGCGTA,7.39,6.46,5.6,5.68,1.33,6.48,10.1,8.21,6.84,8.39
TAGCCTAGGTCAGACCGGGCCAGTATACGCTATA,2.15,1.09,-0.437,0.609,-0.719,1.61,0.828,0.617,-0.277,0.23
GGATCGAGGGCAAAGTTGATAGCATCTGTCGACG,1.65,1.21,-0.00761,0.937,-0.138,4.37,7.25,7.18,5.86,8.27
CCTTACGGGTCAAGGTTATAGGACGGGTGGTACG,5.27,3.82,0.302,3.28,0.221,5.05,4.55,4.69,2.05,3.36
ACTATTAGTTGAGACGAGGGCAAGCGATAGGTTG,0.338,-0.125,-0.12,-0.138,-0.0702,0.257,0.699,0.134,0.381,0.467
TCATATAGGTAATACAGGTGGAAGTCGGCATCTA,1.45,1.49,0.307,0.555,0.553,1.31,1.07,2.33,3.98,3.14
TCTAGTTGGTCACGGAGCTCACACACGACGGGTA,0.213,0.0936,-0.438,0.0145,-0.134,0.663,0.998,1.56,2.94,2.33
AATACAGGGTCACTAGGCCAGTGTAGGTACGAAT,5.94,5.39,1.08,3.91,0.765,5.69,7.83,6.59,3.05,5.85
TCTAGCTGGCCAGAGGGTCACTCAAGAGGTACGG,1.2,0.792,-0.669,1.05,-0.983,1.89,0.596,1.85,1.77,1.44
CAGCCTAGGTCATGGCCAGTATAGGAGGAACGTT,4.47,3.18,-0.187,1.92,-0.552,3.81,2.34,2.86,0.578,1.71
